Source: PubChem BioAssay (National Center for Advancing Translational Sciences (NCATS))
HP1b binding inh – blocks HP1-beta chromodomain binding to methylated histone tails; P83916; AlphaScreen HP1-beta / biotin-H3K9me3 peptide binding; Potency, µM (top dose mostly 114 µM), most hits filed as inhibitors; 390,000 compounds, 0.56% hits; further: nearly all actives have a fitted effect of over 70% in size
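Compound inhibition of the preformed complex between 50 nM HP1-beta and 50 nM biotinylated H3K9me3 peptide was read by AlphaScreen. Buffer was PBS pH 7.4 with 0.01% Tween-20. Incubations ran 30 min at room temperature, with 10 ug/mL donor/acceptor beads.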
BAZ2B inh – BAZ2B (human) inhibition; Q9UIF8; AlphaScreen BAZ2B-H3K14Ac peptide displacement; Potency, µM (series often up to 114 µM), hits mostly inhibitors; 360,000 compounds, 4.4% hits; further: nearly all actives have a fitted effect of over 60% in size
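In this displacement format the biotinylated H3(5-23) peptide acetylated at Lys14 serves as ligand at 50 nM, with BAZ2B at 50 nM in PBS pH 7.4 containing 0.01% Tween-20. Donor and acceptor beads are 10 ug/mL final.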
L3MBTL1 block – L3MBTL1 (human) inhibition. 230,000 compounds, 0.66% hits. Potency, µM (highest dose often 57.1 µM), most hits filed as inhibitors. AlphaScreen L3MBTL1–H3K9me1 peptide binding; further: nearly all actives have a fitted effect of over 60% in size
Target sequence (Q9Y468 whole entry, looked up): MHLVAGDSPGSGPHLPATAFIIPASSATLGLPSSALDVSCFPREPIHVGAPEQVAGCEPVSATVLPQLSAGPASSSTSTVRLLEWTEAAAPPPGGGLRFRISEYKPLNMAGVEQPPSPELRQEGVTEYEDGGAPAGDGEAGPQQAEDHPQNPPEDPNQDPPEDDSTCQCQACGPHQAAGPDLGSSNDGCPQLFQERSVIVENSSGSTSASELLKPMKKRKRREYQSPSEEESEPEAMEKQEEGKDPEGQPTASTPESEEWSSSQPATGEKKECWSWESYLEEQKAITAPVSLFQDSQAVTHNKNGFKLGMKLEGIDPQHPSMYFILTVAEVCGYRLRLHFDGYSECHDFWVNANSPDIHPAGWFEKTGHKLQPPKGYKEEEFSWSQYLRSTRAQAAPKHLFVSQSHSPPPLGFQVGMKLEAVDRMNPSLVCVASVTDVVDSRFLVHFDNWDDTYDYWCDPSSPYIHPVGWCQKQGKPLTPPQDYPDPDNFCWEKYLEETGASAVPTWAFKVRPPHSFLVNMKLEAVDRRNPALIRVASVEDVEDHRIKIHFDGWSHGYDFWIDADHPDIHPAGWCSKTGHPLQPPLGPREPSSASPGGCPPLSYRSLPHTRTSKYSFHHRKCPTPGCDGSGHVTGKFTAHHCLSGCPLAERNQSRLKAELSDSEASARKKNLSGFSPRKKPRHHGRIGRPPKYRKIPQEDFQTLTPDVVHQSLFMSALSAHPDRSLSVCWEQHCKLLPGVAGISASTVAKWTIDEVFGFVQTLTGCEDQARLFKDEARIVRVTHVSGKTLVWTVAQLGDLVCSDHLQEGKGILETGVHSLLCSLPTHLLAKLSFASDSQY
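Displacement of a biotinylated histone H3(1-15) peptide monomethylated at Lys9 (75 nM) from L3MBTL1 (50 nM) was measured by AlphaScreen after a 30 min room-temperature compound incubation; cefsulodin titration served as intraplate control.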
G9a block – inhibitors of human histone lysine methyltransferase G9a; Q96KQ7; G9a H3K9 monomethylation, AlphaScreen, 2 h; Potency, µM (doses to about 102 µM), actives largely listed as inhibitors; 350,000 compounds, 8.8% hits; AID 504332; further: nearly all actives have a fitted effect of over 75% in size
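Signal arises when biotinylated H3K9 peptide, once monomethylated, bridges streptavidin donor and antibody-captured acceptor beads. Enzyme at 20 nM was preincubated 15 min with test compounds; peptide 500 nM and SAM 20 uM then reacted for 2 h.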
JMJD2A Tudor – inhibitors of human JMJD2A Tudor domain. O75164. AlphaScreen JMJD2A-Tudor / H3K4me3 peptide binding. Potency, µM (titrated, usually from 114 µM), actives largely listed as inhibitors. 390,000 compounds, 4.4% hits. AID 504339; further: nearly all actives have a fitted effect of over 50% in size
A number is an active result; [ ] = another dose, or the depositor's remark. Compounds with a hit are over-represented: about 11% of the library has one in this group of screens. The call rests on the fitted dose curve; in most records, active means well fitted inhibition curve with a large enough effect; inconclusive means small, poorly fitted or top-dose-only effect; inactive means no such curve, though single readings can be large or run the other way.

How did Cc1ccc(CNC(=O)c2ccc(-c3nc(CN4CCc5ccccc54)c(C)o3)cc2)cc1 do in these assays?
HP1b binding inh: inactive; BAZ2B inh: inactive; G9a block: inactive; JMJD2A Tudor: inactive

What do the screens show for `COC(=O)[C@]1(C)N[C@H](CN(C)C(=O)c2ccccc2)[C@@H]2C(=O)N(C)C(=O)[C@@H]21`?
HP1b binding inh: inactive; L3MBTL1 block: inactive; JMJD2A Tudor: inactive

Results for COc1ccc(C2C(C(C)=O)=C(O)C(=O)N2CCc2ccccc2)c(OC)c1 (centres undefined) ?
HP1b binding inh: inactive; BAZ2B inh: inconclusive; G9a block: inconclusive; JMJD2A Tudor: 31.6µM

How did Oc1ccc(N2CCN(C(=S)NCCc3ccccc3)CC2)cc1 do in these assays?
HP1b binding inh: inconclusive; BAZ2B inh: inconclusive; L3MBTL1 block: inactive; G9a block: 7.08µM; JMJD2A Tudor: inconclusive

Results for CN1CCN(C(c2ccc(F)cc2)c2sc3nc(-c4ccco4)nn3c2O)CC1 (centres undefined) ?
HP1b binding inh: inactive; BAZ2B inh: inactive; G9a block: inactive; JMJD2A Tudor: inactive

How did Cc1ccc(C)c2c1c1ccccc1n2C do in these assays?
HP1b binding inh: inactive; BAZ2B inh: inactive; L3MBTL1 block: inactive; JMJD2A Tudor: inactive

How did Cc1ccc2c(c1)C(c1ccc(F)cc1)N(C(=O)c1ccc(S(=O)(=O)N3CCCCC3)cc1)CC(=O)N2 (centres undefined) do in these assays?
HP1b binding inh: inactive; BAZ2B inh: inactive; G9a block: inactive; JMJD2A Tudor: inactive

How did COc1ccc(N(CC(=O)NCc2ccc3c(c2)OCO3)S(=O)(=O)c2c(C)nn(C)c2C)cc1 do in these assays?
HP1b binding inh: inactive; BAZ2B inh: inactive; G9a block: 79µM; JMJD2A Tudor: inactive

What do the screens show for `COc1cccc(/C=N/n2c(C3CCCCC3)n[nH]c2=S)c1`?
HP1b binding inh: inactive; BAZ2B inh: inactive; G9a block: 2.5µM; JMJD2A Tudor: 32µM

Results for COc1ccc(/C=N/Nc2ncnc(Cl)c2N)cc1OC ?
HP1b binding inh: inactive; BAZ2B inh: inconclusive; L3MBTL1 block: inactive; G9a block: 50µM; JMJD2A Tudor: inactive

Results for C=CCN(CC(O)c1cccc([N+](=O)[O-])c1)C(C)CCc1ccccc1 (centres undefined) ?
HP1b binding inh: inactive; BAZ2B inh: inactive; L3MBTL1 block: inactive; JMJD2A Tudor: inactive

How did CC1CCc2ccccc2N1CC(=O)Nc1cccc(S(=O)(=O)N2CCCC2)c1 (centres undefined) do in these assays?
HP1b binding inh: inactive; BAZ2B inh: inactive; L3MBTL1 block: inactive; G9a block: 20µM; JMJD2A Tudor: inconclusive

How did Cc1cc(OCC(=O)Nc2cc(-c3nn4c(C)nnc4s3)ccc2C)ccc1Cl do in these assays?
HP1b binding inh: inactive; BAZ2B inh: inactive; L3MBTL1 block: inactive; G9a block: inactive; JMJD2A Tudor: 56µM

What do the screens show for `O=C(NCCc1ccc(F)cc1)C(=O)NCC(c1cccs1)S(=O)(=O)c1ccc(F)cc1` (centres undefined)?
HP1b binding inh: inactive; BAZ2B inh: inactive; G9a block: inactive; JMJD2A Tudor: inactive

What do the screens show for `CCC(CC)C(=O)Nc1cccc(C(=O)NCc2ccco2)c1`?
HP1b binding inh: inactive; BAZ2B inh: 56.2µM; L3MBTL1 block: inconclusive; G9a block: inconclusive; JMJD2A Tudor: inconclusive

How did COc1ccccc1N1CCN(C(=O)C2CCN(C(=O)c3ccccc3Cl)CC2)CC1 do in these assays?
HP1b binding inh: inactive; BAZ2B inh: inactive; JMJD2A Tudor: inactive

How did Cc1ccc(C(=O)COC(=O)CN2C(=O)C3C4CCC(C4)C3C2=O)cc1[N+](=O)[O-] (centres undefined) do in these assays?
HP1b binding inh: inactive; BAZ2B inh: inactive; L3MBTL1 block: inactive; G9a block: 45µM; JMJD2A Tudor: inactive

What do the screens show for `CCN1CCN(CCOCCOc2ccccc2)CC1`?
HP1b binding inh: inconclusive; BAZ2B inh: 79µM; L3MBTL1 block: inactive; JMJD2A Tudor: 18µM

Results for CCOC(=O)c1[nH]c2ccc(OC)cc2c1NC(=S)N1CCN(c2ccccc2OC)CC1 ?
HP1b binding inh: inactive; BAZ2B inh: inactive; L3MBTL1 block: inactive; G9a block: 79µM; JMJD2A Tudor: inconclusive

What do the screens show for `Cc1ccc2sc(N3CCN(CCNC(=O)c4ccco4)CC3)nc2c1C`?
HP1b binding inh: inactive; BAZ2B inh: inconclusive; L3MBTL1 block: inactive; G9a block: 44.7µM; JMJD2A Tudor: inconclusive

Results for CCOc1cc(/C=N/Nc2cccc(C(=O)O)c2)ccc1OC(=O)c1ccccc1 ?
HP1b binding inh: inconclusive; BAZ2B inh: inconclusive; L3MBTL1 block: inactive; G9a block: 10µM; JMJD2A Tudor: inconclusive

How did COc1cccc(C(C2=C(O)CC(C)(C)CC2=O)C2C(=O)CC(C)(C)CC2=O)c1 (centres undefined) do in these assays?
HP1b binding inh: inactive; BAZ2B inh: inactive; L3MBTL1 block: inactive; G9a block: 45µM; JMJD2A Tudor: inactive

Results for O=C(NCc1ccccc1)C(=O)NCC(c1cccnc1)N1CCN(c2ccccc2)CC1 (centres undefined) ?
HP1b binding inh: inactive; BAZ2B inh: inactive; G9a block: inactive; JMJD2A Tudor: inactive

How did CC(C)(C)c1ccc(C(=O)COC(=O)CN2C(=O)NC3(CCCC3)C2=O)cc1 do in these assays?
HP1b binding inh: inactive; BAZ2B inh: inactive; G9a block: inactive; JMJD2A Tudor: inactive

Results for COC(=O)C1=C(C)NC(C)=C(C(=O)OC)C1c1ccc(OC(=O)c2oc3ccccc3c2C)c(OC)c1 ?
HP1b binding inh: inactive; BAZ2B inh: inactive; L3MBTL1 block: inactive; G9a block: inactive; JMJD2A Tudor: inactive

Results for CC(=O)Nc1ccc(Nc2nc(-c3sc(NC(C)=O)nc3C)cs2)cc1 ?
HP1b binding inh: inactive; BAZ2B inh: 50µM; L3MBTL1 block: inactive; G9a block: 50µM; JMJD2A Tudor: inconclusive

What do the screens show for `NC(=O)C(CC(=O)O)NC(=O)[C@@H]1CCOc2c(I)cc([N+](=O)[O-])cc2C(=O)N[C@@H](CO)C(=O)N[C@@H](Cc2ccc(O)cc2)C(=O)N1` (some centres undefined)?
HP1b binding inh: inactive; BAZ2B inh: inconclusive; L3MBTL1 block: inconclusive; G9a block: 22µM; JMJD2A Tudor: 50µM

Results for Cc1ccc(S(=O)(=O)NN=Cc2ccc(N3CCOCC3)cc2)cc1[N+](=O)[O-] ?
HP1b binding inh: inactive; L3MBTL1 block: inactive; JMJD2A Tudor: inactive

Results for CCCNC(=S)N1CCC(NC(=O)C2CCCCC2)CC1 ?
HP1b binding inh: inconclusive; BAZ2B inh: inactive; L3MBTL1 block: inactive; G9a block: inactive[12.7 µM]; JMJD2A Tudor: 22µM

Results for COc1ccccc1C(=O)NC(=O)CSc1nc(C)cs1 ?
HP1b binding inh: inactive; BAZ2B inh: inactive; L3MBTL1 block: inactive; G9a block: 50µM; JMJD2A Tudor: inactive

Results for CC1=C([N+](=O)[O-])C(c2cccc(Br)c2)C2=C(N1)c1ccccc1C2=O (centres undefined) ?
HP1b binding inh: inconclusive; BAZ2B inh: 14µM; G9a block: inactive[2.33 µM]; JMJD2A Tudor: 16µM

How did CC1CCC(C(C)C)C(OC(=O)Cn2c(-c3ccc(F)cc3)[n+](C)c3ccccc32)C1 (centres undefined) do in these assays?
HP1b binding inh: inactive; BAZ2B inh: inactive; L3MBTL1 block: inactive; G9a block: 25.1µM; JMJD2A Tudor: inactive
